The results in this text go back to PubChem BioAssay (NCATS).

Assay [1] can be described thus: Cell Viability - BJ (AID 421; calls by dose curve;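 also: potency is read from the fitted curve at half-maximal effect; cells exposed to compound for 40 hours at 37 °C before readout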). The following applies: BJ fibroblast viability, qHTS. The essentials:
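Normal human BJ foreskin fibroblasts, 1500/well in complete medium, treated 40 hr at 37 °C. Cellular ATP by CellTiter-Glo luminescence; normalized to DMSO and 100 uM tamoxifen, AC50 from Hill fit.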
For orientation: Quantitative high-throughput screening tests each substance at several concentrations.

The nature of assay [2]: Cell Viability - HepG2 (AID 433; calls by dose curve;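 also: potency is read from the fitted curve at half-maximal effect; cells exposed to compound for 40 hours; potency for ATP loss meaning cytotoxicity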). The note with it: qHTS. The essentials:
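Cytotoxicity read as ATP loss (CellTiter-Glo luminescence) after 40 hr compound exposure of HepG2, 1500 cells/well, 37 °C. AC50 by Hill equation; 0% set by DMSO, 100% inhibition by 100 uM tamoxifen.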

A short description of assay [3]: Cell Viability - Mesenchymal (AID 546).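 Also: cells exposed to compound for 40 hours before reading.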 The following applies: mesenchymal cells viability, qHTS; activity change, negative = cytotoxicity: at 91.7 µM (top of the series). The essentials: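 Normal human renal glomerulus-derived kidney mesenchymal cells, 1000 per well in complete medium, were treated with compounds for 40 hr at 37 °C. Viability was read as intracellular ATP by CellTiter-Glo luminescence; AC50 values came from Hill-equation fits of qHTS concentration-response data.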

A short description of assay [4]: Cellular Toxicity (caspase-3) Jurkat (AID 655).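 Also: cells exposed to compound for 16 h at 37 °C before reading.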 The following applies: Jurkat caspase-3 activation, luminescence; caspase-3 activation: at 92.2 µM (top of the series), DMSO = 0%, tamoxifen = 100%. In short, it runs like this: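 Luminescent Caspase-Glo 3/7 read-out (20 min, room temperature) after 16 h compound treatment at 37 C of 5000 Jurkat cells per well. AC50 derived by Hill-equation fitting, scaled between DMSO basal and 100 uM tamoxifen stimulation.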

The nature of assay [5]: Cell Viability - LYMP2-003 (AID 965).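 Also: cells exposed to compounds for 24 h before reading; nearly all actives have a fitted effect of over 50% in size.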 Also: potency is read from the fitted curve at half-maximal effect.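 As to activity change, negative = cytotoxicity: 0% = DMSO only and full effect = 92 µM tetraoctylammonium bromide.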 The following applies: LYMP2-003 lymphoblastoid cell viability; series mostly up to 92.2 µM. In short, it runs like this: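 CellTiter-Glo luminescence quantified ATP loss after 24 h compound treatment of LYMP2-003 lymphoblastoid cells at 37 C. Titration series were fitted with the standard Hill equation to give AC50.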
Assay [6] can be described thus: Cell Viability - LYMP2-011 (AID 969).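 Also: cells exposed to compound for 24 hours; 0% = DMSO only and full inhibition = 92 µM tetraoctylammonium bromide; nearly all actives have a fitted effect of over 60% in size.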 The following applies: LYMP2-011 lymphoblastoid cells viability; series mostly up to 92.2 µM. The essentials: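 2500 cells/well, 5 hr 37 C; compound added, 24 hr 37 C; CellTiter-Glo 30 min RT; luminescence. qHTS concentration-response, Hill-equation AC50. Tetraoctylammonium bromide positive control.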
Assay [7] is described as follows: Cell Viability - LYMP2-021 (AID 974).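 Also: compound exposure lasts 24 hours at 37 °C; % is scaled to controls: 0 for no effect and ±100 for the full control effect; nearly all actives have a fitted effect of over 55% in size.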 The note with it: LYMP2-021 lymphoblastoid cells viability; series mostly up to 92.2 µM. In short, it runs like this:
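Plate 2500 lymphoblastoid cells per well and incubate 5 hr at 37 C. Add compounds over a concentration range and incubate 24 hr at 37 C. Add CellTiter-Glo, wait 30 min at room temperature, read luminescence.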

Assay [8] can be described thus: Cell Viability - LYMP2-023 (AID 975).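 Also: cellular ATP measured by luciferase luminescence as viability proxy; cells exposed to compound for 24 hours at 37 °C; plate controls were DMSO only for no effect and 92 µM tetraoctylammonium bromide control for full effect; nearly all actives have a fitted effect of over 55% in size.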 The note with it: LYMP2-023 lymphoblastoid cell viability; series mostly up to 92.2 µM. The essentials: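 2500 cells/well, 5 hr 37 C; cpd 24 hr 37 C; CellTiter-Glo, 30 min RT; luminescence. qHTS conc-response, Hill fit -> AC50. Pos ctrl tetraoctylammonium bromide.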
Assay [9] in a line: Cell Viability - LYMP2-002 (AID 977).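 Also: plate controls were DMSO only for no effect and 92 µM tetraoctylammonium bromide for full effect.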 The following applies: LYMP2-002 lymphoblastoid cell viability, qHTS; series mostly up to 92.2 µM. The essentials: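 Luminescent ATP readout (CellTiter-Glo, 30 min room temperature) after 24 h compound exposure at 37 C of a human lymphoblastoid line, 2500 cells/well. AC50 values derived by standard Hill fitting of qHTS concentration-response data.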

Assay [10] in a line: Cell Viability - LYMP2-008 (AID 980). Also: % is scaled to controls: 0 for no effect and ±100 for the full control effect; nearly all actives have a fitted effect of over 60% in size. The following applies: LYMP2-008 lymphoblastoid cell viability, qHTS; series mostly up to 92.2 µM. In short, it runs like this: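 qHTS, human lymphoblastoid line, 2500 cells/well; 5 hr preincubation, 24 hr compound, 37 C. CellTiter-Glo ATP luminescence. AC50 via Hill equation. Tetraoctylammonium bromide positive control.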
A short description of assay [11]: Cell Viability - LYMP2-014 (AID 983).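 Also: plate controls were DMSO only for no effect and 92 µM tetraoctylammonium bromide for full effect; nearly all actives have a fitted effect of over 50% in size.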 The following applies: LYMP2-014 lymphoblastoid cells, viability qHTS; series mostly up to 92.2 µM. The essentials:
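Luminescent ATP signal (CellTiter-Glo, 30 min at room temperature) serves as the viability read-out after 24 hr compound exposure at 37 C. Cells were seeded at 2500 per well and settled 5 hr beforehand.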

A short description of assay [12]: Cell Viability - LYMP2-016 (AID 984).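 Also: cells exposed to compound for 24 hours at 37 °C; % is scaled to controls: 0 for no effect and ±100 for the full control effect; nearly all actives have a fitted effect of over 55% in size.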 The note with it: LYMP2-016 lymphoblastoid cell viability, qHTS; series mostly up to 92.2 µM. In short, it runs like this: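 Cytotoxicity was scored by luminescent ATP content (CellTiter-Glo) after 24 h compound exposure at 37 C of a human lymphoblastoid line at 2500 cells/well. Concentration-response data were fitted to the Hill equation for AC50.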

The nature of assay [13]: Cell Viability - LYMP2-018 (AID 985).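 Also: plate controls were DMSO only for no effect and tetraoctylammonium bromide at 92 µM for full effect; nearly all actives have a fitted effect of over 50% in size.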 The note with it: LYMP2-018 lymphoblastoid cells, viability (qHTS); series mostly up to 92.2 µM. In short, it runs like this: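 Luminescent ATP signal (CellTiter-Glo, read after 30 min at room temperature) reports viable cells after 24 hr compound treatment at 37 C. Concentration-response data were fitted to the standard Hill equation for AC50.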

A short description of assay [14]: Cell Viability - LYMP2-022 (AID 987). Also: nearly all actives have a fitted effect of over 55% in size. Also: potency is read from the fitted curve at half-maximal effect. The note with it: LYMP2-022 lymphoblastoid cell viability; series mostly up to 92.2 µM. In short, it runs like this: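 qHTS: human lymphoblastoid cells 2500/well; 5 hr 37 C; cpd added; 24 hr 37 C; CellTiter-Glo, 30 min RT; luminescence. AC50 via Hill fit; tetraoctylammonium bromide positive ctrl.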
Assay [15] can be described thus: Cell Viability - LYMP2-026 (AID 989). Also: % is scaled to controls: 0 for no effect and ±100 for the full control effect; nearly all actives have a fitted effect of over 50% in size. The note with it: LYMP2-026 lymphoblastoid cell viability, qHTS; series mostly up to 92.2 µM. The essentials:
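Luminescent ATP signal (CellTiter-Glo, 30 min room temperature) measures viable lymphoblastoid cells after 24 hr compound treatment at 37 C. Decreased ATP reflects acute toxicity; AC50 values come from Hill-equation modeling.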

Assay [16] is described as follows: qHTS assay for small molecule antagonists of retinoid X receptor alpha signaling (AID 588546; active = well fitted inhibition curve with a large enough effect in the signal ratio, with a control signal flat, not every such curve was filed as active; the % refers to the signal ratio;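 also: cells stimulated with 9-cis-retinoic acid as agonist; % is scaled to controls: 0 for no effect and ±100 for the full control effect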). The following applies: HEK293T RXRa-UAS-bla, beta-lactamase ratio, antagonist mode; measured here: W530 green channel, cytotoxicity proxy. The essentials:
(§1)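 Beta-lactamase reporter inhibition, read as CCF4 fluorescence ratio (ex 405, em 460/530 nm) after 2 h at RT. HEK293T UAS-bla cells, 2500/well, were stimulated with 9-cis-RA at 500 or 100 nM final alongside test compound for 18 h at 37 C.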

The target in assay [17] is Retinoic acid receptor RXR-alpha (Homo sapiens) (UniProt P19793). Described as above. The following applies: HEK293T RXRa-UAS-bla, beta-lactamase ratio, antagonist mode. In short, it runs like this:
as §1

Assay [18] is described as follows: qHTS assay for environmental chemicals that activate the Aryl hydrocarbon Receptor (AhR) signaling pathway (AID 651777). Also: nearly all actives have a fitted effect of over 15% in size. Also: potency is read from the fitted curve at half-maximal effect. As to activation: % of control where 0% means no effect. The following applies: 1A2-DRE human hepatoma cells, luciferase, 24 h; activation: stronger effect = higher value. In short, it runs like this: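 Stable CYP1A2 promoter/DRE-luciferase human hepatoma line treated 24 hr; One-Glo luminescence, 30 min RT.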

A short description of assay [19]: Cell Viability - LYMP2-025 (AID 976).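 Also: plate controls were DMSO only for no effect and tetraoctylammonium bromide control for full effect.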 The note with it: LYMP2-025 lymphoblastoid cell viability; series mostly up to 92.2 µM. The essentials: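 Seed 2500 LYMP2-025 cells/well; 5 hr at 37 C; add compound; 24 hr at 37 C; add CellTiter-Glo; 30 min RT; read luminescence. AC50 from Hill-modelled concentration-response.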
A short description of assay [20]: Cell Viability - LYMP2-024 (AID 988). Also: nearly all actives have a fitted effect of over 60% in size. Also: potency is read from the fitted curve at half-maximal effect.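 As to activity change, negative = cytotoxicity: plate controls were DMSO only for no effect and 92 µM tetraoctylammonium bromide for full effect.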 The note with it: LYMP2-024 lymphoblastoid cell viability; series mostly up to 92.2 µM. In short, it runs like this: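 Steps: seed 2500 cells/well, 5 hr 37 C; add compound, 24 hr 37 C; add CellTiter-Glo, 30 min room temperature; read luminescence. AC50 derived by Hill modelling of concentration-dependent ATP loss.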

Where “and” joins values, the source holds several entries; their conditions need not be identical. Equal values may be shown once. Inconclusive results are not listed. Calls of active or inactive are those of the source. Unless noted, calls follow the shape of the dose curve; as a rule, active = well fitted curve in the direction sought with a large enough effect; inconclusive = small, poorly fitted or top-dose-only effect, or another doubt; inactive = no such curve, though single readings can be large; an effect the other way counts as inactive or inconclusive. A value given as a limit tells only on which side of the number the result lay.

Sequence of Retinoic acid receptor RXR-alpha (Homo sapiens) (P19793 whole entry, looked up): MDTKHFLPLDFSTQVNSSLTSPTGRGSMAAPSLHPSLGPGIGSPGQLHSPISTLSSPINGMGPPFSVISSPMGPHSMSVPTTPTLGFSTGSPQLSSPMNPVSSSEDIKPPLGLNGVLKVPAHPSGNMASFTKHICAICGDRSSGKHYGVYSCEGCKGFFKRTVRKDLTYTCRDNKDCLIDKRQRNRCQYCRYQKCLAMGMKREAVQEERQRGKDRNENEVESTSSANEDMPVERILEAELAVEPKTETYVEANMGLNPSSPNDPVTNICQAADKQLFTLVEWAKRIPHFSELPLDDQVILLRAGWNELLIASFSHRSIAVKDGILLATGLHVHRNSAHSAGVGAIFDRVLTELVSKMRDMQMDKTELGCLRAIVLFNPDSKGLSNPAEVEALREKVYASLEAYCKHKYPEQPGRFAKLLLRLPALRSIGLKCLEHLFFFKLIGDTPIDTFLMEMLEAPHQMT

Consider `Nc1ccc(N)c(Cl)c1`, for which the Potency in [1] was > 92 µM (inactive); in [2], > 92 µM (inactive); in assay [14], 39.8 µM (active). For the same compound, the Potency result in assay [3], in assay [4], in assay [5], in assay [6], in assay [7] and in assay [8] was “inactive” each time. In addition, the Potency entry in [9], in [10], in assay [11], in assay [12], in [13] and in assay [15] was “inactive” each time. Moreover, the max response in [16] is 4.58%; in assay [17], 9.54% (inactive).

In the case of `Cc1c(C(=O)O)c(O)cc2c1C(=O)c1c(O)c([C@H]3O[C@H](CO)[C@@H](O)[C@H](O)[C@H]3O)c(O)c(O)c1C2=O`, the Potency result in assay [4] and in assay [9] was “inactive” in each case. Further, the figures for the max response in [16] and in assay [17] were -15.8% and 21% (inactive), respectively. For the same compound, the activation in assay [18] was -4.11% (inactive).

As to `O=C1OC(=O)c2ccccc21`, the Potency in assay [1] and in assay [2] was > 92 µM (inactive) throughout. Further, the Potency entry in [3], in assay [5], in [6], in assay [7], in assay [8] and in [19] was “inactive” each time. The Potency result in assay [9], in assay [10], in [11], in assay [12], in assay [13] and in assay [14] was “inactive” in each case. The Potency entry in [20] and in [15] was “inactive” each time. For the same compound, the max response in assay [16] is 4.94%; in assay [17], 20.4% (inactive).

With `CC(/C=C/C=C(C)/C=C/C(=O)O)=C\C=C\C=C(C)\C=C\C=C(C)\C=C\C(=O)O`, the Potency in [1] is > 92 µM (inactive); in [2], > 92 µM (inactive); in assay [5], 50.1 µM (active). The Potency entry in assay [3], in assay [4], in assay [6], in [7], in [8] and in assay [19] was “inactive” throughout. Moreover, the Potency result in assay [9], in assay [10], in assay [11], in [12], in assay [13] and in assay [20] was “inactive” throughout. Moreover, the Potency result in assay [15] is “inactive”. Besides, the max response in [16] is -20%; in assay [17] it was 16.8% (inactive). For the same compound, the activation in assay [18] was 9.06% (inactive).

On to `C=CC(=O)CC`, for which the Potency in assay [1] and in assay [2] was > 92 µM (inactive) in each case. Besides, the Potency result in [3], in assay [4], in [5], in [6], in assay [7] and in [8] was “inactive” each time. For the same compound, the Potency result in [19], in [9], in [10], in assay [11], in assay [12] and in assay [13] was “inactive” throughout. Moreover, the Potency entry in assay [14], in [20] and in assay [15] was “inactive” throughout. For the same compound, the max response in [16] was 8.25%; in assay [17] it was 10.2% (inactive). For the same compound, the activation in [18] was 1.17% (inactive).

Consider `Brc1cc(Oc2cc(Br)c(Br)c(Br)c2Br)c(Br)c(Br)c1Br`, for which the Potency in [1] and in assay [2] was > 92 µM (inactive) in each case. The Potency result in [3], in [4], in [5], in assay [6], in [7] and in assay [8] was “inactive” each time. Besides, the Potency result in [19], in assay [9], in assay [10], in assay [11], in [12] and in [13] was “inactive” throughout. The Potency entry in assay [14], in assay [20] and in assay [15] was “inactive” throughout. Further, the max response was 11.5% and 5.63% in assay [16]; 8.94% (inactive) and -3.66% (inactive) in assay [17]. Further, the activation in assay [18] is -1.15% (inactive) and -2.65% (inactive).

With `CCN(CC)c1ccc(N)cc1`, the Potency result in assay [3], in assay [4], in assay [19] and in assay [15] was “inactive” in each case. For the same compound, the Potency in [5] is 39.8 µM (active); in assay [14], 39.8 µM (active); in [18], 44.7 µM (active). In addition, the results for the max response in assay [16] and in [17] were 9.43% and -16.2% (inactive), respectively.

In the case of `Cc1ccc(O)c(N)c1`, the Potency in [1] was > 92 µM (inactive); in [2] it was > 92 µM (inactive); in [5] it was 79.4 µM (active); in assay [14], 39.8 µM (active); in [20] it was 39.8 µM (active); in [18], 50.1 µM (active). Moreover, the Potency result in [3], in assay [4], in [19], in [9] and in assay [15] was “inactive” in each case. In addition, the max response is -2.88% in assay [16] and 11.9% (inactive) in assay [17].

Regarding `O=C(O)c1ccc([N+](=O)[O-])cc1`, the Potency in assay [1] and in assay [2] was > 92 µM (inactive) throughout. In addition, the Potency result in assay [3], in [5], in assay [6], in [7], in assay [8] and in [19] was “inactive” each time. Besides, the Potency result in [9], in [10], in assay [11], in assay [12], in assay [13] and in assay [14] was “inactive” each time. Moreover, the Potency entry in assay [20] and in [15] was “inactive” each time. The caspase-3 activation in assay [4] was 85.2% (active). Further, the max response was -8.75% and -3.59% in assay [16]; 3.05% (inactive) and 5.55% (inactive) in assay [17]. The activation in [18] is 0.333% (inactive) and 2.14% (inactive).
